Screening results (PubChem)
Only a selection was taken, and hits are over-represented in it overall.
Dicer processing: human Dicer pre-microRNA cleavage inhibition; z-score at 25 µM; cat-ELCCA pre-miR-21 Dicer processing, chemiluminescence; active compounds read high; Q9UPY3; 6% of 47,000 active; in the data active means z-score above about 3, passing the limit was not always enough;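 further: higher signal means more uncleaved substrate so more Dicer inhibition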
Numbers stand for hits; n = inactive.

SMILES	Dicer processing
CCCCCCCc1c(COC)[nH]c(=S)[nH]c1=O	n
CC(=O)O[C@@H]1OC[C@@H](OC(C)=O)[C@H](OC(C)=O)[C@H]1OC(C)=O	n
O=c1c2c(nc(NCCO)n1-c1ccccc1)-c1ccccc1CC21CCCC1	4.1
CCC1CCC(C)N(C(=S)Nc2ccc(Br)cc2C)C1 (stereo unspecified)	n
CCOC(=O)C1CCN(c2ccc(C(C)=O)cc2N)CC1	n
CN(C)c1ccc(C2Nc3ccccc3NC3=C2C(=O)CC(c2ccccc2)C3)cc1 (stereo unspecified)	n
NNC(=O)CNC(=O)COc1ccccc1	n
Cn1c(=O)n(CC(=O)O)c(=O)c2c1nc1n2CCCN1c1ccc(F)cc1	n
CC(C)(C)c1ccc(NC(=O)Nc2sccc2-n2cccc2)cc1	6.39
O=C(c1ccco1)N(CCN(C(=O)c1ccco1)c1ccccc1)c1ccccc1	n
O=C(c1ccc(Cl)cc1)n1ccc(-c2ccc(C#Cc3ccccc3)s2)n1	n
O=C1Nc2c(S(=O)(=O)N3CCOCC3)cc(S(=O)(=O)N3CCOCC3)c3cccc1c23	n
CCCCc1c(C)c(C#N)c2nc3ccccc3n2c1-n1ccnc1C	8.3
CC1=C(C(=O)OC2CCCC2)C(c2cccc(O)c2)C2=C(CC(c3cccs3)CC2=O)N1 (stereo unspecified)	n
O=S(=O)(c1ccc(-c2ccccc2)cc1)N1CCSC1c1ccccc1 (stereo unspecified)	3.8
COc1cc(C(=O)NNC(=S)NC2CC3C=CC2C3)cc(OC)c1OC (stereo unspecified)	n
COc1cc2nc(NC(C)=O)sc(=O)c2cc1OC	3.6
COc1cccc2c1OC(c1cccnc1)N1N=C(c3cc(Cl)ccc3O)CC21 (stereo unspecified)	n
COc1ccc(C2CC(c3ccco3)n3nc(N)nc3N2)cc1 (stereo unspecified)	n
O=C(O)CCc1nc2ccc(C(=O)O)cc2[nH]1	3.7
Cc1cc(=O)oc2cc(OS(=O)(=O)c3cc(Cl)c(Cl)cc3Cl)c(Cl)cc12	n
N#Cc1c(N2C(=O)CCC2=O)sc2c1CCCC2	n
CC1=C(C(=O)OCCc2ccccc2)C(c2ccccc2)C2=C(CC(C)(C)CC2=O)N1 (stereo unspecified)	n
NNC(=S)Nc1cccc(Cl)c1	n
CC1CCCCN1C(=O)C1c2ccccc2Oc2ccccc21 (stereo unspecified)	n
SMILES	Dicer processing
Cc1ccc2c(c1)OC(c1ccc([N+](=O)[O-])s1)N2 (stereo unspecified)	n
COc1ccccc1OCc1nc(-c2ccc(Cl)cc2)no1	n
CCCCCCCSc1nnc(-c2ccccc2N)c(=O)[nH]1	n
Fc1cccc(Cl)c1CO/N=C/c1ccc(Cl)cc1Cl	n
Cc1c(CC(=S)N2CCOCC2)sc2ccccc12	n
CCOc1ccc(/C(O)=C2\C(=O)C(=O)N(c3nccs3)C2c2cccc(Br)c2)cc1 (stereo unspecified)	n
Cc1ccc(F)cc1S(=O)(=O)Nc1ccc2c(c1)OCC1CCCN21 (stereo unspecified)	6.51
O=C(O)Cn1c(=O)oc2ccccc21	n
O=c1[nH]c2sc(-c3ccccc3)cc2c(=O)n1-c1ccc(Cl)c(Cl)c1	n
CC(C)NC(=O)C(=O)NCC1CCCO1 (stereo unspecified)	n
CCC(=O)Oc1cc(C)c2sc3ccccc3c(=O)c2c1	4.4
COc1ccc(Nc2nc(-c3cccnc3)nc3ccccc23)cc1	n
COc1ccc(-c2nnc(Nc3ccc4c(c3)ncn4C)c3ccccc23)cc1	n
CC1CN(C(=O)C2c3ccccc3Oc3ccccc32)CC(C)O1 (stereo unspecified)	n
C=CCN(CC=C)Cc1c(C)[nH]c2ccc(C)cc2c1=O	n
Cc1c(NC(=O)CC2SC(=O)NC2=O)c(=O)n(-c2ccccc2)n1C (stereo unspecified)	n
C=C(C)Cn1c(SCC(N)=O)nc2c(c1=O)C1(CCCC1)Cc1ccccc1-2	n
O=C(Cn1c(-c2ccccc2)cc(=O)n2ncnc12)N/N=C/c1ccc2c(c1)OCO2	n
CN(CCO)c1nc2cc(Cl)ccc2s1	n
CCOC(=O)C1=C(C)N(c2ccccc2)C(=O)C1	n
Cc1csc2c(=O)sc(NC(=O)c3ccco3)nc12	n
CCCOc1ccc(C2C3=C(CC(C)(C)CC3=O)NC3=C2C(=O)CC(C)(C)C3)cc1	n
N#Cc1ccccc1N=Nc1c(O)ccc2ccccc12	n
CCOC(=O)C1=C(C)NC2=C(C(=O)CC(c3ccccc3)C2)C1c1cccc(Br)c1 (stereo unspecified)	5.36
COc1ccc(COC(=O)C2=C(C)NC3=C(C(=O)CCC3)C2c2ccc3c(c2)OCO3)cc1 (stereo unspecified)	n
SMILES	Dicer processing
CCCCCOc1cccc(C2c3c(oc4ccccc4c3=O)C(=O)N2c2nccs2)c1 (stereo unspecified)	n
CS/C(=N\S(=O)(=O)c1ccccc1)N1CCCC1	n
O=S(=O)(c1ccc(F)cc1F)n1nccc1-c1ccc(-c2ccc(F)cc2F)o1	n
CCOc1ccc2c(c1)-c1c(sn(-c3ccccc3OC)c1=S)C(C)(C)N2	n
Cc1ccc(Oc2ncccc2NC(=O)C(=S)NCc2ccccc2)c2c1CCC2	n
CN(C)c1ccc(NC2CC(=O)N(c3ccc(F)cc3)C2=O)cc1 (stereo unspecified)	n
N#Cc1c(-c2cccs2)cc(-c2ccc([N+](=O)[O-])cc2)nc1OCC(=O)c1ccccc1	n
N#Cc1c(-c2ccc(Cl)c(Cl)c2)cc(-c2ccc(Cl)cc2)[nH]c1=O	n
O=C(CSc1nnc2ccccn12)Nc1cccc(-c2nc3ccccc3s2)c1	n
O=c1[nH]c2ccccc2c(O)c1-c1ccccc1	n
O=c1c(-c2cccc(Cl)c2)c(C(F)(F)F)oc2cc(O)ccc12	n
Oc1ccccc1C1=Nn2c(nnc2-c2ccc(Cl)cc2)SC1	n
O=C(Nc1ccc(Cl)c(-c2nc3ccccc3s2)c1)c1cncc(Br)c1	n
Clc1ccc(C2=NC(c3ccc(Cl)c(Cl)c3)NN2)cc1 (stereo unspecified)	n
O=C1CCC(=O)N1CNc1ccccn1	3.4
CC(C)OC(=O)C1C(=O)CC(C)(O)C(C(=O)OC(C)C)C1c1ccc(N(C)C)cc1 (stereo unspecified)	n
COc1ccc(/C=C2/C(=O)Nc3ccccc32)cc1OC	n
CC12CCC(=O)C=C1CCC1C2CCC2(C)C(C(=O)CO)=CCC12 (stereo unspecified)	n
O=C(CCSc1nnc2ccccn12)Nc1cccc(-c2nc3ccccc3s2)c1	6.1
Nc1nc(-c2cccnc2)nn1C(=O)Cc1ccccc1	8.25
CC(=O)Nc1ccc([N+](=O)[O-])cc1C#N	n
Clc1ccc(CSc2ncnc3sc4c(c23)CCCC4)c(Cl)c1	n
O=C(NNc1c(Cl)cc(Cl)cc1Cl)NC(=O)c1c(F)cccc1F	n
CC1(C)CC(=O)C2=C(C1)Nc1ccccc1NC2c1cc(Cl)ccc1O (stereo unspecified)	3.9
Cc1cc(Cl)ccc1NC(=S)NCCCNC1CCCCC1	n
SMILES	Dicer processing
Cc1c(S(=O)(=O)Nc2ccccc2Cl)sc2ccc(Cl)cc12	4.63
O=C(Nc1cc(Cl)cc(Cl)c1)Nc1cc(-c2ccco2)[nH]n1	n
COc1cccc2c1OC(c1ccc(O)cc1)N1N=C(c3ccccc3O)CC21 (stereo unspecified)	n
Cc1cccc(C)c1N1C(=O)CSCC1=O	n
CCCNc1nc2c(c(=O)n(C)c(=O)n2C)n1CCC	n
O=C1c2cccc3c(N4CCOCC4)ccc(c23)C(=O)N1c1cccc(O)c1	n
O=C(O)CCC(=O)N1N=C2/C(=C/c3ccc(F)cc3)CCCC2C1c1ccc(F)cc1 (stereo unspecified)	n
Cc1ccc(S(=O)(=O)Nc2cc(Cl)c(O)cc2C)cc1	4.3
C=CC(C)c1c(CCC)nc(-c2ccccn2)[nH]c1=O (stereo unspecified)	n
Cc1ccc(Cl)cc1NC(=S)NCCNc1nccc(C(F)(F)F)n1	n
Cc1cc(C)c2c(=O)n(C(=O)c3ccco3)sc2n1	n
CCCn1c(NCc2cc(Cl)ccc2O)nc2ccccc21	n
Cc1ccc(S(=O)(=O)n2nc(-c3ccc(Cl)cc3)nc2NCc2ccco2)cc1	3.39
N#CC(=C1SCCS1)S(=O)(=O)c1ccc(Cl)cc1	n
CCOC(=O)c1ccc2nc(C(F)(F)F)cc(N3CCN(C)CC3)c2c1	n
Cn1nc(-c2ccccc2)c(C#N)c1S(C)(=O)=O	3.22
